PINK1 modulator – A Quantitative High throughput Screen to Identify Chemical Modulators of PINK1 Expression. PINK1 immunofluorescence, high-content cytometry, 24 h. Potency, µM (top dose mostly 76.6 µM), for the others: top-dose activation (PINK1 increase), most hits filed as activators. 0.2% of 410,000 active; active means well fitted activation curve with a large enough effect; inconclusive means small, poorly fitted or top-dose-only effect; cell line not stated here; further: potency means the concentration at half of the fitted maximal effect; % of control where 0% means no effect; nearly all actives have a fitted effect of over 65% in size
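Cells are seeded, rested 12 hours, then given compound at five concentrations or DMSO for 24 hours. After fixation, blocking and antibody staining, PINK1 amount and mitochondrial localization are scored; CCCP serves as control.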
ATXN viability – Viability Counterscreen for Primary qHTS for Inhibitors of ATXN expression; S2 cells (HEK-293 line with an ATXN2-luciferase reporter) viability, CellTiter-Fluor protease fluorescence, 24 h; Potency, µM (top dose mostly 56.7 µM), most hits filed as cytotoxic; 0.49% of 400,000 active; AID 651635, 2014; further: potency means the concentration at half of the fitted maximal effect; nearly all actives have a fitted effect of over 40% in size
SW480 rereplic – A quantitative high throughput screen for small molecules that induce DNA re-replication in SW480 colon adenocarcinoma cells; 1.8% of 340,000 active; AID 624297, 2012; SW480 DNA re-replication, Hoechst DNA content imaging, 48 h; Potency, µM (titrated, usually from 46.1 µM), without a hit: at the highest dose re-replication activation, usual class: activators; further: potency means the concentration at half of the fitted maximal effect; % of control where 0% means no effect; nearly all actives have a fitted effect of over 55% in size
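DNA re-replication was detected as more nuclei of elevated Hoechst intensity after 48 hr exposure to compound (23 nL pinned per well of 250 cells).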
IL1B secr inh – qHTS for Inhibitors of Inflammasome Signaling: IL-1-beta AlphaLISA Primary Screen | 4.7% of 360,000 active | activity change, % at 57.5 µM | THP-1 LPS/ATP IL-1B secretion, AlphaLISA, 16 h; hits give low values; in the data active means activity change below about -50%; inconclusive means mostly about -30% to -49%; further: on the % scale 0 is the no-effect control and ±100 the full control effect
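Secreted IL-1B measured by AlphaLISA bead assay after 16 h compound exposure of THP-1 cells; compounds (final up to 57.5 uM) added 1 h before LPS (250 ng/mL) and ATP (1.25 mM) stimulation; lower signal means less secretion.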
ATXN2 expr inh – Primary qHTS for Inhibitors of ATXN expression | HEK-293 ATXN2-luciferase reporter, luminescence, 24 h | Potency, µM (doses to about 57 µM), without a hit: at the top dose activity change, negative = inhibition, most hits filed as inhibitors | 0.72% of 360,000 active | AID 1745845, 2022; further: potency means the concentration at half of the fitted maximal effect; on the % scale 0 is the no-effect control and ±100 the full control effect; nearly all actives have a fitted effect of over 55% in size
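ATXN2-luciferase reporter cells (luciferase flanked by upstream and downstream ATXN2 gene portions) were treated 24 h at 37 °C with compounds at up to 57 uM. SteadyGlo luminescence gave expression; GF-AFC fluorescence gave viability.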
MCF10A rereplic – A quantitative high throughput screen for small molecules that induce DNA re-replication in MCF 10a normal breast cells | MCF 10A DNA re-replication, Hoechst nuclear intensity, 48 h | Potency, µM (highest dose often 46.1 µM), inactives show at the highest dose activity, positive = re-replication, most hits filed as activators | 2.9% of 350,000 active; further: potency means the concentration at half of the fitted maximal effect; % of control where 0% means no effect; nearly all actives have a fitted effect of over 50% in size
* = called active by the depositor; i = inactive; ? = inconclusive; / = no result given; [ ] = dose if it differs, or a comment. Most compounds without a hit are left out; they make up all but 7.1% or so of the library. Unless noted, the call rests on the fitted dose curve; in most records, active means well fitted curve in the direction sought with a large enough effect; inconclusive means small, poorly fitted or top-dose-only effect, or another doubt; inactive means no such curve, though single readings can be large; an effect the other way counts as inactive or inconclusive.

SMILES	PINK1 modulator	ATXN viability	SW480 rereplic	IL1B secr inh	ATXN2 expr inh	MCF10A rereplic
CCOc1ccc(N(CC(=O)Nc2ccccc2CC)S(=O)(=O)c2c(C)noc2C)cc1	4%	/	/	/	/	/
c1ccc(C2Nc3ccccc3Oc3ccccc32)cc1 (configuration not stated)	0%	i	-3%	8	-14%	10%
O=[N+]([O-])c1ccc(-c2ccc(/C=N/Nc3nc(NCc4ccccc4)nc(N4CCOCC4)n3)o2)cc1	5%	i	9.2µM*	-91*	-15%	7.3µM*
COc1ccc(-c2cc(C(=O)N3CCCC3)no2)cc1	1%	i	-1%	-27	8.9µM*	-5%
CN(C)c1ccc(CNC(=O)c2cc3cc(S(=O)(=O)N4CCCCC4)ccc3n2C)cc1	1%	/	/	/	/	/
COc1ccc(OC)c(/C=C/c2c([N+](=O)[O-])c(=O)n(C)c(=O)n2C)c1	2%	i	17%	-6	-12%	-7%
CNC(=O)[C@@H]1C[C@H](NC2CCCCCCC2)CN1Cc1cccc(OC)c1OC	1%	i	/	/	/	/
O=C(CCC1CCCC1)Nc1cc(Cl)ccc1N1CCOCC1	1%	i	?	-57*	0%	23%
CCc1cccc(C)c1NC(=O)C1CCN(S(=O)(=O)c2c(C)noc2/C=C/c2c(C)cc(C)cc2C)CC1	0%	/	/	/	/	/
CC[N+]1(CC)CCC(=C(c2ccccc2)c2ccccc2)C1C (configuration not stated)	/	i	/	/	0%	/
COc1ccc(C2Cc3ccccc3C(=O)O2)cc1 (configuration not stated)	6%	?	21µM*	-14	6%	-3%
COC(=O)[C@@]1(Cc2ccc(F)cc2)[C@H]2c3cc(C(=O)N(C)C)n(Cc4ccc(C)c(F)c4F)c3C[C@H]2CN1C(=O)c1ccccc1	7%	?	/	-75*	?	/
Cc1cccc2sc(N(CCCN(C)C)C(=O)c3ccc(S(=O)(=O)N4CCc5ccccc5C4)cc3)nc12	4%	?	?	?	-28%	?
O=C(N/N=C/c1ccc([N+](=O)[O-])o1)c1cn(-c2ccccc2)nc1-c1ccccc1	12%	i	10%	25	-22%[11.3 µM]	16µM*
N#Cc1cnc(SCCc2ccccc2)nc1N	10%	i	9%	4	96%	9.2µM*
O=C(CN1CCN(S(=O)(=O)c2ccc(F)cc2)CC1)Nc1cccc(C(F)(F)F)c1	7%	i	2%	-69*	-15%	-2%
Cc1cccc2nc(-c3cccnc3)c(NCCC(C)C)n12	0%	i	-2%	-82*	-3%	21µM*
CC1(O)CC(c2ccc(Cl)cc2)=NN1C(=O)c1ccc(Cl)cc1 (configuration not stated)	?	i	?	-9	/	12µM*
CC1=C(C(=O)Nc2ccccc2)C(c2ccc(C)o2)n2c(s/c(=C/c3ccccc3)c2=O)=N1 (configuration not stated)	6%	i	-3%	?	-7%	15µM*
CCn1cc2nc(SCC(=O)Nc3ccccc3C(F)(F)F)n(Cc3ccc(C)cc3)c(=O)c2n1	5%	i	/	/	-29%	/
N#CC1=C(N)N2C(=C(C#N)C13CCN(Cc1ccccc1)CC3)Nc1ccccc12	-1%[38.3 µM]	?	12%	10	6%	29%
CCOc1ccc(NC(=O)CSC2=C(C#N)C(c3ccc4c(c3)OCO4)CC(=O)N2)cc1 (configuration not stated)	-1%	i	2%	-55*	-11%	0%
Cc1ccc2cc(C)c3nnc(SCC(=O)N4CCN(C(=O)c5ccco5)CC4)n3c2c1	/	i	-1%	-23	-10%	2%
COc1ccc(CNC(=O)C2CC(c3ccc(OC)cc3)=NO2)cc1 (configuration not stated)	1%[38.3 µM]	i	4%	9	-19%	6.5µM*
CC(C)Nc1nc(NCCOc2ccccc2)c2sccc2n1	?	i	/	-72*	?	/
SMILES	PINK1 modulator	ATXN viability	SW480 rereplic	IL1B secr inh	ATXN2 expr inh	MCF10A rereplic
Cc1nn(C(=O)c2ccc(Br)cc2)c(C)c1S(=O)(=O)N1CCOCC1	0%	i	/	/	5%	/
O=C(Nc1ccc(Cl)cc1)C(Cl)C(=O)c1ccccc1 (configuration not stated)	3%	i	?	?	-4%	?
COc1ccccc1-c1ccnc(-n2ncc(C(=O)NCc3cccc(C)n3)c2C)n1	0%	i	/	/	/	/
COc1ccc(/C=N/N2C(=O)CSC2=S)cc1	-1%[38.3 µM]	i	-2%	4	3%	-5%
COc1cc2c(cc1OC)C(C)N(C(=O)c1cc3c(C)cc(C)cc3[nH]1)CC2 (configuration not stated)	-1%	?	?	-81*	?	?
Cc1oc(-c2ccccc2NC(=O)C2CCC2)nc1CNC(=O)c1c(F)ccc(F)c1F	0%	?	/	/	/	/
CN(C(=O)CSc1cc(C(=O)c2nccn2C)c2ccccc2n1)c1ccccc1	-2%	?	-79%	-56*	-5%	29%
c1ccc(Nc2nc(NCc3ccco3)c3ccccc3n2)cc1	-2%	i	?	-94*	-31%	?
Cc1c(C)c2cc3c(C)coc3cc2oc1=O	1%	i	-9%	-51*	8%	1%
Cc1cc(C)cc(NC(=O)NCCc2c(C)nn(C)c2C)c1	0%	i	/	/	5%	/
O=C(c1cncs1)N(Cc1cc2cc3c(cc2nc1N1CCOCC1)CCC3)CC1CCCO1 (configuration not stated)	0%	i	/	/	/	/
COc1ccc(-c2noc(CCC(=O)Nc3ccccc3Cl)n2)cc1OC	1%	i	/	/	-3%	/
Cc1ccc(Cn2nnnc2CN2CCC(c3nc4ccc(Cl)cc4[nH]3)CC2)cc1	?	i	12%	-81*	?	?
CCc1nnc(NC(=O)c2sc3nc4c(cc3c2N)CCCCC4)s1	1%	/	8.2µM*	-8	68%	16µM*
Cc1cccc(N=C2NC(=O)/C(=C/c3cccn3C)S2)c1C	0%	?	-58%	-3	-2%	?
COc1cc(C(=O)c2cocc2C(=O)c2ccc3c(c2)OCO3)cc(OC)c1OC	9%	i	1.8µM*	50	6%	?
O=c1c2ccccc2c(-c2ccccc2)nn1-c1ccc(Cl)c(Cl)c1	4%	i	5%	-9	-20%	7%
CCCCN=C1NN=C(c2ccc(C)c(C)c2)CS1	4%	i	7%	?	14%	-4%
CCC(C)NC(=O)c1ccccc1NC(=O)CN(c1ccc(OC)cc1)S(C)(=O)=O (configuration not stated)	?	i	-5%	-12	29%	2%
COc1ccc2c(c1)-c1nc(-n3ncc(C(=O)NC[C@@H]4CCCN5CCCC[C@H]45)c3C)ncc1CC2	0%	25µM*	/	/	/	/
O=c1cc(N2CCCCC2)c(-c2ccccc2)nn1Cc1ccc(Cl)cc1	11%	i	?	-27	-34%	16µM*

High-throughput results: PubChem BioAssay, National Center for Advancing Translational Sciences (NCATS)
